# Source: PubChem BioAssay AID504339 (National Center for Advancing Translational Sciences (NCATS), 2011)
# Values joined by “and” are separate entries in the source; they are usually repeats but may differ in a detail not shown here. Equal values may be shown once. Among all 390,000 compounds or so, about 17,000 (4.4%) were called active. Roughly 8% stayed inconclusive and do not appear here. This is one part of a sample in which actives are shown more often than they occur. Calls come from the whole dose curve; as a rule, active = well fitted inhibition curve with a large enough effect; inconclusive = small, poorly fitted or top-dose-only effect; inactive = no such curve, though single readings can be large or run the other way. Some structures have more than one record in an assay (separate samples or runs), and their calls can disagree.
# Biological target: Lysine-specific demethylase 4A (Homo sapiens) (UniProt O75164)
# Sequence (O75164 whole entry, looked up, the tested form may be a part): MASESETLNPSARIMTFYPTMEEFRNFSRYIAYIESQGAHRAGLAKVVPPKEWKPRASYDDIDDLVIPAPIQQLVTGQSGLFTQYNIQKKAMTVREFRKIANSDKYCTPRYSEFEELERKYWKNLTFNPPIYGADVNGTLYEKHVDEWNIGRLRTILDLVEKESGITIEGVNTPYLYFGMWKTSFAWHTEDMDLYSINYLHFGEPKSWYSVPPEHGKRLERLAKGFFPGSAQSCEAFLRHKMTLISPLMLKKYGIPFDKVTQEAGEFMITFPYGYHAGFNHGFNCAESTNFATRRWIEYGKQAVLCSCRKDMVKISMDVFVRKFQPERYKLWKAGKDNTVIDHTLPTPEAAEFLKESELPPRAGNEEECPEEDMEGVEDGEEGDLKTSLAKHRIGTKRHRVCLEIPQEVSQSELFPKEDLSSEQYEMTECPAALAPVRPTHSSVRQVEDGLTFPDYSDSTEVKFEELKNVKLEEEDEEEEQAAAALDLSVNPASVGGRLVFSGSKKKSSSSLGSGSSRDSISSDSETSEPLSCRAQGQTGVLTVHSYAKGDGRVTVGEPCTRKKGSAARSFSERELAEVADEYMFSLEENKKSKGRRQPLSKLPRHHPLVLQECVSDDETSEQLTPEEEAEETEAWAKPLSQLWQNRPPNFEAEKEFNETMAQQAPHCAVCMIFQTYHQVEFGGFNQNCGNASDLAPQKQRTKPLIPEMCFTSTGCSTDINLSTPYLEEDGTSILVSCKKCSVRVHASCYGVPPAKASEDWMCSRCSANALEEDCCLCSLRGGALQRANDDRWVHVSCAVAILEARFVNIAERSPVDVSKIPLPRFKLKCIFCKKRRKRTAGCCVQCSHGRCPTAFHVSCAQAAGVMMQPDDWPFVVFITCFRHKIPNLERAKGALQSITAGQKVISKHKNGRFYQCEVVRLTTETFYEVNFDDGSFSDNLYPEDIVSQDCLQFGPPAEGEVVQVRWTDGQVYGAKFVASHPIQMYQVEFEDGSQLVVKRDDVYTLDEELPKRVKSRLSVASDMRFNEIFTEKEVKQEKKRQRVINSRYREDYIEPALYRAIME
# Test: qHTS Assay for Inhibitors of JMJD2A-Tudor Domain; note: nearly all actives have a fitted effect of over 50% in size
# Settings: AlphaScreen JMJD2A-Tudor / H3K4me3 peptide binding; series mostly up to 114 µM; activity change, negative = inhibition: at the top concentration
# % is set by controls: 0 for no effect and ±100 for the full control effect; potency is the fitted concentration of half-maximal effect.
Structure (SMILES),"activity change, negative = inhibition",Potency
N#C/C(=C\c1ccccc1F)c1nc2ccccc2c(=O)[nH]1,-15.7% (inactive),–
CCN1C(=O)[C@@H]2[C@@H](c3ccc(-c4ccc(OC)cc4)c(OC)c3)N3CCC[C@@]3(C(=O)OC)[C@@H]2C1=O,-26.4% (inactive),–
N#CN1CCC(NC(=O)c2ccc(F)cc2)CC1,-14.4% (inactive),–
Cc1ccccc1Nc1nn2c(=O)c3ccc(C(=O)NCCc4ccc(Cl)cc4)cc3nc2s1,-9.31% (inactive),–
CCN1CCN(C(=O)N[C@@H](C(=O)N[C@@H]2C(=O)N3C(C(=O)O)=C(CSc4nnnn4C)CS[C@H]23)c2ccc(O)cc2)C(=O)C1=O,-11% (inactive),–
COC(=O)c1ccccc1S(=O)(=O)Nc1ccc(OC)cc1,-26.2% (inactive),–
CCOC(=O)CSc1nnc(CNC(=O)c2cccs2)n1-c1cc(OC)ccc1OC,-5.76% (inactive),–
Cc1ccc(NC(=O)c2oc3ccccc3c2NC(=O)Cc2cccs2)cc1,-5.96% (inactive),–
CN(CC(=O)Nc1ccc(N2CCOCC2)cc1)CC(=O)Nc1ccccc1[N+](=O)[O-],-5.3% (inactive),–
S=C(NCCCc1cnc[nH]1)NCCCN(Cc1ccc(Cl)c(Cl)c1)c1ccc(Br)cn1,–,44.7 µM (active)
O=C(Nc1ccc(S(=O)(=O)N2CCC(c3nc4ccccc4s3)CC2)cc1)c1ccccc1F,1.99% (inactive),–
O=S(=O)(c1ccc(Br)cc1)c1nnn2c1nc(N1CCOCC1)c1sccc12,2.2% (inactive),–
CCn1c2ccccc2c2cc(NC(=O)C/C(C)=N/NC(=O)c3ccccc3N)ccc21,-20.1% (inactive),–
Cc1ccc(NC(=O)CSc2nc3c([nH]c4ccccc43)c(=O)n2-c2ccccc2)cc1Cl,-10% (inactive),–
CCCCCC(=O)NC(=S)NNC(=O)c1ccc([N+](=O)[O-])cc1,–,28.2 µM (active)
O=C(CSc1nnc(-c2ccccc2F)o1)Nc1cccc(C(F)(F)F)c1,-6.29% (inactive),–
CNC(=O)NC(=O)CSc1nnc(-c2ccc(F)cc2)n1CC1CCCO1 (configuration not stated),-27.5% (inactive),–
COc1ccc(-c2nc3ccccc3s2)cc1NC(=O)COc1ccccc1C,-1.12% (inactive),–
COc1ccc(C2C(C#N)=C(N)Oc3cc(N)ccc32)cc1OC (configuration not stated),-20.1% (inactive),–
COc1ccc(OCC(=O)NNC(=O)C2CCC2)cc1,3.76% (inactive),–
CCOc1ccc(CCNC(=O)c2ccc3c(c2)sc2nc(-c4ccc(F)cc4)cn23)cc1OCC,-11.3% (inactive),–

Structure (SMILES),"activity change, negative = inhibition",Potency
Cc1c(NC(=O)CN(C)CC(=O)Nc2ccc(F)c(F)c2F)c(=O)n(-c2ccccc2)n1C,5.56% (inactive),–
COc1ccc(NC(=O)CN(C)C(=O)c2n[nH]c3ccccc23)cc1,-9.29% (inactive),–
CS(=O)(=O)N(CC(=O)NCc1ccco1)c1ccc2c(c1)OCO2,-24.4% (inactive),–
CCOc1cc2[nH]c(=S)n(CCCN3CCCC3=O)c(=O)c2cc1OCC,–,22.4 µM (active)
CCOc1ccc(NC(=O)C(=O)NCCc2csc3nc(-c4ccccc4F)nn23)cc1,-16% (inactive),–
O=C1c2ccccc2C(=O)N1c1ccc(S(=O)(=O)N2CCOCC2)c2ccccc12,-10.6% (inactive),–
COC(=O)c1ccc(NC(=O)c2cccc3c2C(=O)N(C2CCCCC2)C3)cc1,-5.33% (inactive),–
Cc1cccc(C)c1NC(=O)CCCSc1nnc(-c2ccco2)n1-c1ccccc1,-27.9% (inactive),–
CCN(CC)C(=O)CSc1nc2ccsc2c(=O)n1Cc1ccccc1Cl,-10% (inactive),–
O=C(COc1ccccc1Cl)N1CCCCCCC1,-8.16% (inactive),–
O=C(CC(c1cccs1)N1Cc2ccccc2C1=O)Nc1ccc(F)c(F)c1 (configuration not stated),-6.41% (inactive),–
CCOc1cc(-c2nnc(SCC(=O)NC3CCCC3)nc2-c2ccc(OC)c(OCC)c2)ccc1OC,-17.3% (inactive),–
COc1ccc(CNC(=O)Cc2coc3ccc(C(C)C)cc23)cc1,-7.64% (inactive),–
O=C(CNc1ccc(F)cc1F)NC(=O)NCc1ccco1,-32.2% (inactive),–
CCc1nc(-c2cc(S(=O)(=O)N3CCN(c4ccc(OC)cc4)CC3)ccc2OC)no1,–,79.4 µM (active)
COc1cccc(-n2c(=O)c3c(C)c(C(=O)N(C)C)sc3n(CC(=O)NCCc3ccc(OC)c(OC)c3)c2=O)c1,–,inactive and 79.4 µM (active)
O=C(COc1ccc(Cl)cc1)NCCC1=CCCCC1,35.4% (inactive),–
Cc1ccc2oc(=O)c3cnn(CC(=O)N4CCN(c5cccc(Cl)c5)CC4)c3c2c1,-4.3% (inactive),–
CCC(=O)Nc1ccc(C)cc1-c1nc2ccccc2n(Cc2ccccc2)c1=O,-0.993% (inactive),–
CCOc1ccccc1CNCc1c(C(=O)O)c(C)n(Cc2ccc(C)cc2)c1C,-13.4% (inactive),–
CC1CCCCC1NC(=O)CSc1nnc(-c2ccncc2)n1CCCN(C)C (configuration not stated),–,3.55 µM (active)

Structure (SMILES),"activity change, negative = inhibition",Potency
COc1ccc(CNc2nc(-c3ccccc3)nn2C(=O)c2ccccc2OC)cc1,10.7% (inactive),–
Cc1ccc(CSc2oc(-c3cccs3)nc2S(=O)(=O)c2ccc(C)cc2)cc1,-1.37% (inactive),–
C(=N/N1CCN(c2ccccc2)CC1)/c1cccs1,-28.8% (inactive),–
COc1cc(OC)c(N(C)C(=O)c2cc3c(=O)oc4ccccc4c3s2)cc1Cl,-10.2% (inactive),–
Cc1c(NS(=O)(=O)c2ccc(Cl)cc2)c(=O)n(-c2ccccc2)n1C,9% (inactive),–
O=C(CC1N=C2c3ccccc3N=C(SCc3ccc(F)cc3)N2C1=O)NCc1cccs1 (configuration not stated),-21% (inactive),–
COC1C(CO)OC(n2cnc3c(=S)nc(N)[nH]c32)C1O (configuration not stated),–,17.8 µM (active)
O=C(Nc1ccccc1)C1CC(=O)n2c(nc3ccccc32)N1 (configuration not stated),–,8.91 µM (active)
COc1ccccc1-c1noc(CSc2nnc(-c3ccccc3)n2-c2ccc(C)c(C)c2)n1,-33.7% (inactive),–
Cc1cccc(NC(=O)Cn2c(C(F)(F)F)nc3ccccc32)c1C,-12.8% (inactive),–
COc1ccccc1CNc1nccn(-c2ccc(F)cc2)c1=O,-23.1% (inactive),–
COc1ccc(NC(=O)NC(C)c2c(-n3cccc3)sc(C)c2C)cc1OC (configuration not stated),–,50.1 µM (active)
S=c1[nH]nc(-c2cc(-c3ccsc3)n[nH]2)n1-c1ccccc1,–,44.7 µM (active)
O=c1nc(NO)ccn1C1CCCO1 (configuration not stated),–,8.91 µM (active)
CCCCS(=O)(=O)c1oc(-c2cccs2)nc1S(=O)(=O)c1ccccc1,-4.51% (inactive),–
COC(=O)c1ccccc1NC(=O)c1cc(-c2ccccc2O)no1,-21.7% (inactive),–
CN(CC(=O)Nc1cccc(C(F)(F)F)c1)S(=O)(=O)c1cccs1,0.683% (inactive),–
COc1ccc(OC)c(CN2CCN(C(=O)CNC(=O)c3cc(C)cc(C)c3)CC2)c1,-18.2% (inactive),–
CC(=O)N1CCN(c2ccc(NCc3ccc(C(C)C)cc3)cc2)CC1,–,44.7 µM (active)
COc1ccc(-c2ccc(=O)n(CC(=O)Nc3ccc(Br)cc3F)n2)cc1,-6.73% (inactive),–
